Drawing on PubChem BioAssay (NCI), this text covers growth for 38 molecules.

About 83,000 compounds went through this panel and 20% of them were active in at least one assay; those are over-represented in the sample as a whole.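 A percent growth of 40 corresponds to 60% growth inhibition; 0 means no net growth; -100 means all cells died. Active threshold: below 10.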 A number with no mark means an inactive call. Activity calls are given as the source filed them.

This test relates to SNB-75 CNS. Description: NCI-60 one-dose screen, 48 h (100 = growth as untreated, 0 = no growth, -100 = all killed). Particulars: 10 µM unless noted.
For the molecule `O=C1Nc2ccccc2/C1=C/c1cn(C(=O)c2c(Cl)cccc2Cl)c2ccccc12`, the growth is 54.7%.
As for `C=CCn1c(C)nc2cc(Nc3nc(N4CCCC4)nc4ccccc34)ccc21`, the growth was 83.6%.
In the case of `COc1ccc2nc(NNC(=O)c3cnccn3)c3cccn3c2c1`, the growth was 25.3%.
In the case of `CC(=O)OC1CCC2(C)C(=CC3C4CCC(=O)C4(C)CCC32)C1` (stereo not drawn) it was 83.8%.
On to `Cc1ccc(-n2c(-c3ccccc3)c(-c3ccccc3)c3c(SCC(=O)n4[nH]c(N)cc4=O)ncnc32)cc1`, for which the growth was 97.1%.
In the case of `C[C@@H]1N=C(c2ccc3ccccc3n2)Nc2nc3ccccn3c2C1=O` it was 84.7%; in that of `N[C@@H](CCCCNCC(=O)O)C(=O)O`, 84.1%.
In the case of `Clc1cccc(Cl)c1C(Nc1nc2ccccc2s1)Nc1nc2ccccc2s1` it was 80.8%; in that of `COc1cc(/C=C/C(=O)c2c(C)nc3ccccc3c2C)ccc1OCCCN1CCN(C(=O)c2ccco2)CC1`, -70.5% (active).
In the case of `Cc1ccc(Cc2cnc(NC(=O)c3ccc4noc(-c5ccccc5)c4c3)s2)cc1` it was 94.1%; in that of `CC(=O)c1nc(Nc2ccc(C)cc2)sc1C`, 75%.
For `Cc1c(C(=O)OC(=NC2CCCCC2)NC2CCCCC2)sc2c1c(=O)nc1c(C#N)n[nH]n12`, the growth was 89.9%.
Turning to `O=C(CCc1nnc(CN(c2ccccc2)c2ccccc2)o1)c1nc2ccccc2[nH]1`, the growth is 86.9%.
In the case of `O=C(CC(SCc1ccccc1)c1ccccc1)c1ccccc1` (stereo not drawn) it was 87.9%; in that of `COc1ccc(-c2nc3ccc4[nH]ncc4c3c3c2CCCC3)cc1B(O)O`, 18.9%; in that of `CC(C)(C)OC(=O)Nc1ccc2c(c1)C(NC(=O)Nc1cccc(C#N)c1)CC(C)(C)O2` (stereo not drawn), 71.8%.
As for `O=C(NCCc1ccc(O)c(O)c1)C12CC3CC(CC(C3)C1)C2`, the growth was 82%.
In the case of `CC1=NOC(=O)/C1=C\c1ccc(O)cc1` it was 77.9%; in that of `O=C1/C(=C\c2cccnc2)SC(=S)N1CCc1ccc(O)cc1`, -4.79% (active); in that of `Cn1cc(-c2csc(-c3cccc(F)c3)n2)c2cccnc21`, -29.4% [100 µM] (active).
As to `C=CCn1c(C)nc2cc(Nc3nc(Cl)nc4ccccc34)ccc21`, the growth was 96.9%.
In the case of `O=C(NC(Cc1nnc2n(Cc3ccccc3)c(=O)c3c4c(sc3n12)CCCC4)c1ccc(Cl)cc1)c1ccccc1` (stereo not drawn) it was 73.7%; in that of `N#Cc1c(-c2cccc(Cl)c2)cc(-c2cccc(Cl)c2)[nH]c1=O`, 43%.
In the case of `Clc1cccc(Cl)c1/C=C/c1cc(/C=C/c2c(Cl)cccc2Cl)[nH]n1` it was 11%; in that of `O=C1c2cccc(NCCN=Cc3cc([N+](=O)[O-])ccc3O)c2C(=O)c2c(NCCN=Cc3cc([N+](=O)[O-])ccc3O)cccc21`, 65.9%.
On to `COC(=O)[C@H](CSC)N(C)C(=O)[C@@H]1CSSC[C@@H](NC(=O)c2nc3ccccc3cc2O)C(=O)NCC(=O)N1C`, for which the growth was 132%.
Consider `O=C1N=c2cc3c(cc2=C/C1=C/c1sc(=S)n(CCc2ccc(O)cc2)c1O)OCCO3`, for which the growth was 61.4%.
For the molecule `O=C1CC(N2C(=O)/C(=C/C(Cl)=C\c3ccc([N+](=O)[O-])cc3)SC2=S)C(=O)N1c1ccc(O)cc1` (stereo not drawn), the growth was 14.9%.
In the case of `CC(C)(C)C(CCc1ccc(Cl)cc1)N1CCN(C2CCCCC2)CC1` (stereo not drawn) it was 77.7%.
`COC1=C(OC)C(=O)C(OC)=C(OC)C1=O`: the growth is 106%.
In the case of `COc1cc2ncn3c(=O)c4c5c(sc4nc3c2cc1OC)CCCC5` it was 85.1%.
In the case of `CCn1c(C)nc2cc(C(N)=O)ccc21` it was 90.2%; in that of `O=C(CCCCCCSc1nc(-c2ccccc2)cc(-c2ccc(Cl)cc2)n1)NO`, 17.8%; in that of `O=C(Nc1cccc(C(F)(F)F)c1)Nc1cccc(C(F)(F)F)c1`, 11.1%.
For the molecule `COc1ccc(NC(=O)c2nc(-c3cc(OC)c(OC)c(OC)c3)n(-c3cccc4ccccc34)n2)cc1OC`, the growth was 24.4%.
As for `CCSC1=NC2C(N(CC)C(=O)N2CC)N1/N=C/C=C/c1ccccc1[N+](=O)[O-]` (stereo not drawn), the growth is 23.8%.
For `CC(C)C(=O)Nc1n[nH]c2cc(-c3cccc(NS(=O)(=O)C4CC4)c3)ccc12`, the growth was 54.3%.
In the case of `Cn1c(=O)c2[nH]c(NN)nc2n(C)c1=O` it was 89.6%.
